PLK1 PBD block – PLK1 (human) polo-box domain binding inhibition; Plk1 PBD binding of FITC phosphopeptide, fluorescence polarization; Potency, µM, actives largely listed as inhibitors; 2.8% of 360,000 active; also: series mostly up to about 57 µM; nearly all actives have a fitted effect of over 65% in size
Target sequence (P53350 whole entry, looked up, the tested form may be a part): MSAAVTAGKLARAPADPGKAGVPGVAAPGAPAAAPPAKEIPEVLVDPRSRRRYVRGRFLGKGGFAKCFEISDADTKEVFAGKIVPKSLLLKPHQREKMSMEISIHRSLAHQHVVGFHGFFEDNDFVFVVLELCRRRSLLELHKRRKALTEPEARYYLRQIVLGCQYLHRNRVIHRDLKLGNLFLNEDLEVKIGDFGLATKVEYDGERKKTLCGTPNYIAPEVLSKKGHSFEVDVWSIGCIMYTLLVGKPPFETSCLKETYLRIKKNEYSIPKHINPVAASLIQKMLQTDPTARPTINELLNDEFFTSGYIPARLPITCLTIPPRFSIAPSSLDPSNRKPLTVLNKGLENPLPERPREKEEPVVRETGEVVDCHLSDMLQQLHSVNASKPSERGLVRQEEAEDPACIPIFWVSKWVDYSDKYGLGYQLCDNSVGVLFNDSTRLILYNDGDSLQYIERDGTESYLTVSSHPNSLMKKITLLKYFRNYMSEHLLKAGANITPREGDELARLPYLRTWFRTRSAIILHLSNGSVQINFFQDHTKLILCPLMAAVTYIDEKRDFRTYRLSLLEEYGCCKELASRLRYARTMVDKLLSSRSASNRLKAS
Gal4-VP16 FLuc – Gal4-VP16 reporter inhibition counter-screen; Drosophila S2 Gal4-VP16 UAS-luciferase, luminescence, 20 h; 3.5% of 310,000 active; Potency, µM (titrated, usually from 53.6 µM), actives largely listed as inhibitors;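 also: Gal4-VP16 expression switched on by copper sulfate through the metallothionein promoter; nearly all actives have a fitted effect of over 50% in size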
ALDH1A1 inh – blocks purified human ALDH1A1 activity; P00352; Purified ALDH1A1, NADH fluorescence, propionaldehyde substrate; Potency, µM (series often up to 75.3 µM), most hits filed as inhibitors; 7.3% of 220,000 active; AID 1030; active = well fitted inhibition curve with a large enough effect, not every such curve was filed as active; inconclusive = small, poorly fitted or top-dose-only effect, or another doubt; inactive = no such curve, though single readings can be large or run the other way
RORg inh – blocks mouse ROR gamma transcriptional activity; Drosophila S2 Gal4-RORgamma UAS-luciferase reporter, 20 h; Potency, µM (titrated, usually from 53.6 µM), most hits filed as inhibitors; 5.4% of 310,000 active; AID 2551; also: nearly all actives have a fitted effect of over 60% in size
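Stable Schneider cell line, Gal4 DNA-binding domain fused to ROR gamma, UAS-luciferase. Cmpd 1 hr RT → CuSO4 700 uM final → 20 hr RT → luciferase reagent 10 min → luminescence.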
Sfp inh – Sfp phosphopantetheinyl transferase inhibition; Q9F4F7; AID 1490; Biochemical Sfp PPTase activity, qHTS; Potency, µM, actives largely listed as inhibitors; 3.5% of 310,000 active;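 also: the enzyme is Sfp with the accession as filed and its product quenches rhodamine fluorescence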
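Sfp 15 nM + cpd, 15 min RT; start w/ rhodamine-CoA 5 uM, BHQ-2-YbbR 12.5 uM (final); 50 mM Hepes pH 7.6, 10 mM MgCl2, 0.01% NP-40, 0.01% BSA; read 525/598 nm at 0 and 30 min.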
Of the large screens only hits and unclear results are named; the others gave an inactive call. Only some compounds are listed: those with a hit (about 12% of all), similar ones and a draw of the others. Unless noted, calls follow the shape of the dose curve; as a rule, active = well fitted curve in the direction sought with a large enough effect; inconclusive = small, poorly fitted or top-dose-only effect, or another doubt; inactive = no such curve, though single readings can be large; an effect the other way counts as inactive or inconclusive.

COc1cc(/C=C(\C#N)C(=O)NC(C)C)ccc1OCc1ccc(C(=O)O)cc1	ALDH1A1 inh inconclusive
Nc1cccc2c1C(=O)N(C(=O)c1cccc(S(=O)(=O)N3CCCCCC3)c1)C2=O	PLK1 PBD block 3.2µM, Gal4-VP16 FLuc inconclusive
COc1ccc(C2=C(c3ccccc3)OC(OC)c3cc(F)ccc32)cn1 (centres undefined)	none (no result: Gal4-VP16 FLuc, ALDH1A1 inh, RORg inh, Sfp inh)
N#Cc1ncc(-c2ccc3c(c2)OCCOCCOCCOCCO3)nc1C#N	Gal4-VP16 FLuc inconclusive, RORg inh 13µM
COc1cc(CNCCc2c[nH]c3ccccc23)cc(Cl)c1OCC(N)=O	ALDH1A1 inh 15.8µM
NC(=O)c1ccc(-c2ccc(Br)cc2)o1	ALDH1A1 inh inconclusive
CC(C)C[C@@H]1NC(=O)[C@H](C(C)C)NC(=O)c2cc([N+](=O)[O-])cc(I)c2NCC[C@@H](C(N)=O)NC1=O	ALDH1A1 inh 28.2µM
O=C(O)CCC(=O)Nc1ccc(NC(=O)c2ccc(Cl)cc2Cl)c(Cl)c1	PLK1 PBD block 21µM
Cc1cc(Cl)nc(SCC(=O)c2ccccc2)n1	none (no result: ALDH1A1 inh)
COc1ccccc1OCC(=O)NNC(=S)NC(=O)c1ccco1	Gal4-VP16 FLuc inconclusive, ALDH1A1 inh 28µM
CCOCCCNC(=S)N(CCO)Cc1cc2cc3c(cc2[nH]c1=O)OCCO3	Sfp inh 56µM (no result: ALDH1A1 inh)
COc1cccc(C(=O)CSc2nnc(-c3cc(OC)c(OC)c(OC)c3)o2)c1	ALDH1A1 inh inconclusive
Cc1cncc(NCc2cccc(Cl)c2)n1	none (no result: Gal4-VP16 FLuc, ALDH1A1 inh, RORg inh, Sfp inh)
C[C@@H]1CC[C@H]2C(=O)O[C@H](CN=[N+]=[N-])CN2[C@@H]1c1ccc(Br)cc1	ALDH1A1 inh inconclusive (no result: PLK1 PBD block)
CC1(C)Cc2c(c(-c3ccco3)[nH]c(=O)c2C#N)CS1	PLK1 PBD block inconclusive, ALDH1A1 inh 5.6µM
CCC(C)(C)n1nnnc1C(c1cc2ccc(C)cc2[nH]c1=O)N(Cc1cccnc1)Cc1ccco1 (centres undefined)	ALDH1A1 inh inconclusive
CC1Cc2cc(-c3csc(N)n3)ccc2O1 (centres undefined)	none (no result: ALDH1A1 inh)
CCn1nccc1C(=O)Nc1ccccc1OC	none (no result: ALDH1A1 inh)
O=P(c1ccccc1)(c1ccccc1)c1nc(-c2ccccc2)oc1N1CCOCC1	none (no result: ALDH1A1 inh)
O=C(COC(=O)c1ccccc1O)Nc1cccc2ccccc12	none (no result: Gal4-VP16 FLuc, ALDH1A1 inh, RORg inh, Sfp inh)
CNC(=O)N(O)C1N(/N=C/c2cc(Br)ccc2O)C(=S)SC1(C)C (centres undefined)	Gal4-VP16 FLuc inconclusive, RORg inh 15.8µM, Sfp inh 79.4µM (no result: ALDH1A1 inh)
O=C(NC(=S)NNC(=O)c1ccco1)c1ccc(F)cc1	Gal4-VP16 FLuc inconclusive, RORg inh 11µM (no result: ALDH1A1 inh)
CC(C)N(Cc1cnn(C)c1)Cc1nc(COc2ccccc2)no1	PLK1 PBD block 21µM, ALDH1A1 inh inconclusive
O=C(c1ccco1)N1CCN(C(=O)c2cccc3c2C(=O)N(C2CCCCC2)C3)CC1	ALDH1A1 inh 10µM
COc1ccc(/C=C/C(=O)c2nc3ccccc3n2CC(=O)c2ccc(OC)cc2)cc1	ALDH1A1 inh 16µM, RORg inh 10µM
COc1ccc(N2CC(C(=O)OCC(=O)c3ccc(C)cc3)CC2=O)cc1 (centres undefined)	none
CC1(C(=O)Nc2ccc3c(c2)OCCO3)CN(S(C)(=O)=O)CC(=O)N1CCc1ccccc1F (centres undefined)	none (no result: Gal4-VP16 FLuc, ALDH1A1 inh, RORg inh, Sfp inh)
CC(C)CNc1ncnc2c1ncn2[C@H]1CN(Cc2ccc(-c3ccccc3)cc2)C[C@@H](CO)O1	none (no result: Gal4-VP16 FLuc, ALDH1A1 inh, RORg inh, Sfp inh)
Cc1nnc(NC(=O)CSc2cn(Cc3ccccc3)c3ccccc23)s1	ALDH1A1 inh inconclusive, RORg inh 11µM
CCOC(=O)c1c2c3c(cccc3[nH]c1=O)C(=O)c1ccccc1-2	none
N#Cc1c(-c2cccnc2)cc(-c2ccccc2)nc1N	none (no result: ALDH1A1 inh)
C=C(C)COc1ccc(-c2n[nH]c(C)c2Oc2ccccc2OC)c(O)c1	ALDH1A1 inh inconclusive, RORg inh 1.6µM
CCOC(=O)CCC(NC(=O)CCCCCCCC(=O)NC(CCC(=O)OCC)C(=O)OCC)C(=O)OCC (centres undefined)	none
CCn1c(-c2ccc(N)cc2)nc2ccccc21	ALDH1A1 inh inconclusive
O=C1S/C(=C\c2ccc(O)c([N+](=O)[O-])c2)C(=O)N1c1ccccc1Cl	PLK1 PBD block inconclusive, ALDH1A1 inh 0.447µM, Sfp inh inconclusive
Cn1c(SCC(=O)N/N=C/c2ccccn2)nnc1-c1ccccc1	Sfp inh 44.7µM
O=S(=O)(Nc1cc2nc3ccccc3nc2n1Cc1ccccc1)c1ccc(Cl)cc1	PLK1 PBD block inconclusive, Gal4-VP16 FLuc inconclusive, ALDH1A1 inh inconclusive, RORg inh inconclusive, Sfp inh 56µM
O=C(CSc1ncc(-c2ccc(F)cc2)n1Cc1ccco1)Nc1nccs1	none
O=C(COC(=O)C1CC2CCCC(C1)C2=O)NNC(=O)c1ccccc1F (centres undefined)	none (no result: Gal4-VP16 FLuc, ALDH1A1 inh, RORg inh, Sfp inh)
CCc1nc2ccc(C(=O)NCc3ccc4c(c3)OCO4)cn2c1N(CCC(C)C)CCN(C)C	none (no result: Gal4-VP16 FLuc, ALDH1A1 inh, RORg inh, Sfp inh)
CCOC(=O)c1cnc2ccc(OCC)cc2c1N(C)Cc1ccccc1	Gal4-VP16 FLuc inconclusive, RORg inh 14µM, Sfp inh inconclusive
CCCNC(=O)C1CC(=O)N(c2ccc(OCC)cc2)C1 (centres undefined)	none
CCOC(C)=O	ALDH1A1 inh inconclusive (no result: PLK1 PBD block)
CN(C)CCNC(=O)c1ccc(Cl)s1	none

Screens (PubChem)
